This is a sample that favours compounds with a hit; in the whole collection about 3.4% have one here.
AmpC inh detg: AmpC beta-lactamase inhibition with detergent present; P00811; AmpC hydrolysis of nitrocefin, absorbance 480 nm, 0.01% Triton; Potency, µM (doses to about 114 µM), for the others: at the top dose activity change, negative = inhibition, hits mostly inhibitors; 370,000 compounds, 0.041% hits; AID 485294;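 note: 0% = no-compound wells and -100% = no-enzyme wells; nearly all actives have a fitted effect of over 25% in size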
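20 mM phosphate pH 7.0 + 0.01% (detergent screen) or 0.0001% Triton X-100; 5.3 nM AmpC reagent; cpd preinc 15 min RT; nitrocefin (800 uM stock) to start; A480 q20 s × 4 min; Activity was normalised to no-enzyme and no-compound control wells.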
AmpC inh no detg: AmpC beta-lactamase inhibition without detergent. 330,000 compounds, 0.52% hits. Potency, µM (series often up to 57.1 µM), inactives show top-dose activity change, negative = inhibition, usual class: inhibitors. P00811. AID 485341. AmpC nitrocefin hydrolysis, absorbance 480 nm, 0.0001% Triton;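 note: plate controls were no compound for no effect and no enzyme for full effect; nearly all actives have a fitted effect of over 20% in size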
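AmpC (5.3 nM in the dispensed reagent) in 20 mM phosphate pH 7.0 with 0.01% (detergent screen) or 0.0001% Triton X-100 was preincubated with compounds for 15 min at room temperature. Nitrocefin was then added from an 800 uM solution, and hydrolysis was followed at 480 nm.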
Sm TGR block: S. mansoni TGR enzyme inhibition; Potency, µM (highest dose often 114 µM), for inactives: at the highest dose activity change, negative = inhibition, hits mostly inhibitors; 360,000 compounds, 3% hits; AID 485364; purified TGR, DTNB reduction, TNB absorbance 405 nm; note: nearly all actives have a fitted effect of over 60% in size
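Kinetic colorimetric format: TGR-catalysed, NADPH-driven DTNB reduction monitored via TNB absorbance. Enzyme dispensed at 20 nM; compound exposure 15 min at room temperature before reaction start.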
RE007 growth inh: less growth of the S. pombe RE007 Vpr strain; S. pombe RE007 Vpr strain, BacTiter-Glo ATP luminescence, 24 h; Potency, µM (highest dose often 92.2 µM), for the others: top-dose activity change, negative = less growth, hits mostly inhibitors; 360,000 compounds, 0.21% hits; AID 651644; active = well fitted falling curve with a large enough effect; inconclusive = small, poorly fitted or top-dose-only effect; inactive = no such curve, though single readings can be large or run the other way; note: nearly all actives have a fitted effect of over 50% in size
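Fission yeast RE007 carrying one integrated HIV-1 vpr copy, seeded at OD 0.01 in PMG+AL medium with 23 nL pinned compound. Grown 24 h at 30 degrees; viability read by BacTiter-Glo luminescence after 5 min.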
Giardia FBPA inh: Giardia lamblia aldolase inhibition; A8B2U2; purified Giardia FBPA; Potency, µM (series often up to 59.6 µM), inactives show at the highest dose activity, negative = inhibition, most hits filed as inhibitors; 290,000 compounds, 0.71% hits; AID 2451; note: nearly all actives have a fitted effect of over 55% in size
Target sequence (A8B2U2 whole entry, looked up): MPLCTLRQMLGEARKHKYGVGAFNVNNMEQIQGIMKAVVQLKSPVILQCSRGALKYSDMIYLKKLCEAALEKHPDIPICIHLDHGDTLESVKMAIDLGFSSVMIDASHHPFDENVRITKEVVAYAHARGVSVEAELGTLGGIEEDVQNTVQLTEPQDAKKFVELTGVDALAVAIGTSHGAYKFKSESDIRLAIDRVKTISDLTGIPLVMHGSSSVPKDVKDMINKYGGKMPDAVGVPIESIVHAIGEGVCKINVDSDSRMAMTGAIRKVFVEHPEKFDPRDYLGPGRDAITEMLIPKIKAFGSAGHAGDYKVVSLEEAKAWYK
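40 nM FBPA preincubated 10 min at RT with compound (up to 57.5 uM final), then substrate plus GAPDH/TPI/NAD/arsenate coupling and diaphorase/resazurin added. Fluorescence read after 20 min at RT, 525/598 nm.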
Active calls of the source: *; ? = inconclusive; / = no result given; [ ] = dose if it differs, or a comment. Unless noted, calls come from the whole dose curve; as a rule, active = well fitted curve in the direction sought with a large enough effect; inconclusive = small, poorly fitted or top-dose-only effect, or another doubt; inactive = no such curve, though single readings can be large; an effect the other way counts as inactive or inconclusive. Unless noted, % is set by controls: 0 for no effect and ±100 for the full control effect; potency is the fitted concentration of half-maximal effect.

SMILES	AmpC inh detg	AmpC inh no detg	Sm TGR block	RE007 growth inh	Giardia FBPA inh
CC1CCOC(c2coc3ccccc3c2=O)O1 (centres undefined)	-3.4%	-13.0%	-6.7%	-28.1%	2.3%
N#CC(C#N)=Cc1ccccc1OCc1ccccc1	1.8%	-8.6%	3.16µM*	/	-16.2%
CSc1nc(C)cc(NC(N)=O)n1	1.3%	-17.5%	-0.5%	-3.1%	1.1%
CC(C)CC(C(=O)Nc1cccc(O)c1)N1C(=O)c2ccccc2C1=O (centres undefined)	-11.7%	-35.8%	-18.7%	24.4%	0.3%
CS(=O)(=O)c1cccc(C(=O)Nc2cccc(-c3nc4ccccc4[nH]3)c2)c1	-8.9%	17.8µM*	-27.8%	-24.8%	3.1%
CCCCC(c1nnnn1CS(=O)(=O)c1ccc(C)cc1)N1CCN(C)CC1 (centres undefined)	-2.7%	106.7%	10µM*	-0.3%	-17.9%
Cc1c(C(=O)Nc2cccc(C#N)c2)sc2nc3n(c(=O)c12)CCCCC3	6.0%	/	5.62µM*	/	/
CC1CCCCC1NC(=O)COC(=O)/C=C/c1ccco1 (centres undefined)	-3.9%	-23.2%	39.8µM*	-1.6%	/
CN(C)C1=NC(=O)/C(=C/c2ccc(-c3ccc(S(N)(=O)=O)cc3)o2)S1	-10.5%	-13.4%	31.6µM*	/	-6.5%
C[C@H](CO)N1C[C@H](C)[C@H](CN(C)S(=O)(=O)c2ccc(Cl)cc2)OCc2cnnn2CCCC1=O	/	/	/	3.1%	/
CC(=NNC(=S)N1CC2CCC(CC2)C1)c1nccs1	/	/	/	31.6µM*	/
Cc1ccc2[nH]c3nc(NN)nnc3c2c1	1.5%	-18.2%	?	-0.2%	11.0%
CC(C(=O)NCc1cccs1)n1cccc1 (centres undefined)	-5.4%	-14.6%	-4.3%	-4.5%	-1.6%
C/C(=N\Nc1ccc(C(=O)O)cc1)c1nc2ccccc2n1C	?	-10.0%	8.2%	/	5.8%
CCOC(=O)CNC(=O)O[C@H]1C(=O)c2cc(OC)ccc2O[C@@H]1c1ccc(OC)c(Br)c1	/	/	/	/	-0.1%
O=C(COC(=O)/C=C/c1ccco1)NC1CCCCC1	-4.9%	-15.1%	12.6µM*	-29.1%	/
Cc1ccc(-c2nc(CS(=O)CC(=O)NCCCc3ccccc3)c(C)o2)cc1 (centres undefined)	-0.8%	150.7%	35.5µM*	-0.2%	14.1%
CCCCCC(=O)c1cc(CC(C(=O)OC)C(=O)OC)cc2cc(OC)c(OC)cc12	/	/	/	/	-2.6%[12.9 µM]
CCOc1ccc(C(C)=O)cc1COc1ccc(C)nc1[N+](=O)[O-]	-3.9%	-7.6%	10µM*	-7.2%	13.1%
N#Cc1c(NCCCO)nc(-c2ccco2)c2c1CCCC2	1.2%	51.1%	6.31µM*	-10.4%	-26.6%
Cc1ccc2c(CNCCc3ccco3)c(C(=O)O)n(Cc3ccc(F)cc3)c2c1	-0.2%	/	39.8µM*	/	/
Cc1c(C)c(C)c(C(=O)CCc2cccc(NC(=O)CCC(=O)O)c2)c(C)c1C	-17.0%	0.1%	-1.1%	10.2%	11.4%
CN(Cc1cccc(-c2cccnc2)c1)C(=O)Oc1ccc([N+](=O)[O-])cc1	/	/	/	-16.7%	/
Cc1ccc(S(=O)(=O)N2CCN(CC(O)c3ccccc3)CC2)cc1 (centres undefined)	-3.7%	-29.2%	6.3%	17.5%	7.4%
COc1ccc(N=C2SC(CC(=O)Nc3ccccc3OC)C(=O)N2Cc2ccco2)cc1 (centres undefined)	5.9%	-8.3%	50.1µM*	-2.5%	-11.3%
SMILES	AmpC inh detg	AmpC inh no detg	Sm TGR block	RE007 growth inh	Giardia FBPA inh
Brc1cccc(CNn2cnnc2)c1	/	/	/	-5.0%	/
CCOC(=O)c1ccc(-n2c(CN3CCC(O)CC3)nc3ccc([N+](=O)[O-])cc3c2=O)cc1	1.7%	-31.4%	12.6µM*	-10.1%	-11.0%
CCN1C(=O)c2cccc3c(S(=O)(=O)NCc4ccco4)ccc1c23	?	-28.3%	39.8µM*	-12.1%	?
COc1ccc(-c2nc(CS(=O)CC(=O)N3CCOCC3)c(C)o2)cc1OC (centres undefined)	-5.6%	15.7%	39.8µM*	-6.5%	/
CCOC(=O)c1c(-n2c(C)cc(C=C3C(=O)NC(=S)NC3=O)c2C)sc2c1CCCC2	-7.2%	-31.7%	11.2µM*	-12.5%	?
COCc1ccc(O)c2ncccc12	1.2%	-0.6%	-33.5%	?	12.1%
Oc1c(Cl)cc(CN2CCOCC2)c2cccnc12	-3.9%	-9.0%	1.26µM*	?	/
